How the values were obtained:
[1] = system: TYK2(JH1domain-catalytic)
[2] = system: TYK2(JH2domain-pseudokinase)
VEGFR2 = system: T1, VEGFR2
T1 construct: gene KDR
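Also: kd values determined as follow-up on hits from a single-replicate KINOMEscan panel screen.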

Work on `O=C1NC(=O)C(c2ccc(Cl)cc2)=C1Nc1ccc(O)cc1` [SB-340867] yielded a Kd (TTK) of 5.5 µM.
`CC(=O)c1c(C)c2cnc(Nc3ccc(N4CCNCC4)cn3)nc2n(C2CCCC2)c1=O` gave a Kd (TTK) of 0.0092 µM.
In the case of `Cn1cncc1C(=O)NC1CCN(c2ccnc(Nc3ccc(F)cc3)n2)C1` (stereo not drawn) [GSK1379717], the Kd (TXK) is reported as over 10 µM.
`COc1cccc(CNC(=O)NC2CCN(c3ccnc(Nc4ccc(F)cc4)n3)C2)c1` (stereo not drawn) [GSK1379723] gave a Kd (TXK) of over 10 µM.
Work on `Cn1cncc1-c1cc2c(Nc3ccc(OCc4ccccc4)cc3)ncnc2cn1` [GW281179] yielded a Kd [1] of over 10 µM.
In the case of `CN1c2ccc(-c3ccc(C(N)=O)cc3)cc2-c2[nH]ncc2S1(=O)=O`, the Kd [2] is reported as 0.93 µM.
Work on `Cn1cnc2c(N)ncnc21` [SKF-97623] yielded a Kd (VEGFR2) of over 10 µM and a Kd (VRK2) of over 10 µM.
For `O=C1NC(=O)C(c2ccc(Cl)cc2)=C1Nc1cccc(Cl)c1` [SB-317651], the Kd (VRK2) was over 10 µM.
For `Cl.Cl.Cl.N#Cc1ccc(CCNc2nccc(-c3cccc(CN4CCNCC4)c3)n2)cc1` [GSK2137462], the Kd (WEE1) was over 10 µM and the Kd (WNK4) was over 10 µM.
For `CNc1cc(-c2ccc3c(N)n[nH]c3c2)nc(N)n1` [GSK2224810], the Kd (WNK4) was over 10 µM.

Reference: paper PMC5540273 (PLoS ONE, 2017)
